A short description of experiment [1]: qHTS assay to identify small molecule antagonists of the androgen receptor (AR) signaling pathway using the MDA cell line in the presence of 0.5 nM R1881 - cell viability counter screen (AID 1259242). Also: nearly all actives have a fitted effect of over 45% in size. In a few lines: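 Concentration-response screen of compounds for toxicity in MDA-kb2 reporter cells: 16 hr at 37C with 0.5 nM R1881, endpoint live-cell protease fluorescence measured in the reporter wells.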
Background: qHTS replaces the single test concentration by a dilution series.

Experiment [2] in a line: qHTS assay to identify small molecule HDAC inhibitors (AID 1259364).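 Also: wild-type HCT-116 cells with endogenous class I/II HDAC activity; top concentration of the series differs between compounds; nearly all actives have a fitted effect of over 45% in size.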 In a few lines:
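Screening used wild-type human colon HCT-116 cells incubated overnight, dosed with compounds for 2 hours, and assayed with a homogeneous luminogenic HDAC I/II reagent for 30 minutes at room temperature.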

Experiment [3] can be described thus: qHTS assay to identify small molecule HDAC inhibitors - cell viability counter screen (AID 1259365). Also: series mostly up to about 92 µM; nearly all actives have a fitted effect of over 50% in size. In a few lines: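 To flag cytotoxic hits, 1,500 wild-type HCT-116 cells per well, plated the day before, receive test compounds for 2hr at 37 C before CellTiter-Glo reagent and a luminescence read.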
Experiment [4] can be described thus: qHTS assay to identify small molecule agonists of the sonic hedgehog signaling (Shh) pathway - cell viability counter screen (AID 1259366). Also: nearly all actives have a fitted effect of over 50% in size. Also: potency is read from the fitted curve at half-maximal effect. In a few lines:
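Fluorescence from CellTiter-Fluor reports live cells in this counter screen. NIH/3T3-derived Gli1-Luc reporter cells receive test compounds for 24hr at 37C; reagent goes in at 23hr.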

Experiment [5] is described as follows: qHTS assay to identify small molecule antagonists of the sonic hedgehog signaling (Shh) pathway - cell viability counter screen (AID 1259367). Also: nearly all actives have a fitted effect of over 55% in size. Also: potency is read from the fitted curve at half-maximal effect. In a few lines:
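Conditioned medium drove Shh signaling in 3T3 Gli1-Luc cells exposed to compounds at 37C and 5% CO2. Viability was determined from CellTiter-Fluor fluorescence, with reagent incubated 1 hr after 23 hr of treatment.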

A short description of experiment [6]: qHTS assay to identify small molecule agonists of the sonic hedgehog signaling (Shh) pathway (AID 1259368; calls by dose curve;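 also: NIH/3T3-derived 3T3Gli1-Luc cells carrying a stable Gli1-driven firefly luciferase reporter; series mostly up to about 92 µM; nearly all actives have a fitted effect of over 15% in size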). The method in brief: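 Hedgehog pathway agonism scored by increased firefly luciferase luminescence in 3T3Gli1-Luc cells treated 24 hr at 37 C; detection used a 30 min room-temperature reagent incubation.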
The nature of experiment [7]: qHTS assay to identify small molecule agonists of the androgen receptor (AR) signaling pathway in the presence of an antagonist - cell viability counter screen (AID 1259379).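 Also: MDA-kb2 human breast cancer cells carrying an MMTV luciferase reporter; series mostly up to about 92 µM; nearly all actives have a fitted effect of over 25% in size.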 In a few lines:
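MDA-kb2 viability measured by CellTiter-Fluor fluorescence in the same wells as the luciferase signal; nilutamide 3.0uM final; 15-point compound titration; 16 hr at 37C.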

The nature of experiment [8]: qHTS assay to identify small molecule agonists of the estrogen receptor beta (ER-beta) signaling pathway - cell viability counter screen (AID 1259380). Also: nearly all actives have a fitted effect of over 30% in size. The method in brief:
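Measured: luminescence from CellTiter-Glo after 30 min at room temperature, added to wells already read for the LiveBLAzer FRET reporter (2 hr substrate); ER-beta-UAS-bla HEK293T cells had 16 hr compound treatment at 37C, 5% CO2.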

A short description of experiment [9]: qHTS assay to identify small molecule antagonists of the estrogen receptor beta (ER-beta) signaling pathway - cell viability counter screen (AID 1259382). Also: series mostly up to about 92 µM; nearly all actives have a fitted effect of over 55% in size. In a few lines:
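Readout: luminescence, CellTiter-Glo, same wells as bla assay. System: ER-beta-UAS-bla GripTite HEK293T, 2% charcoal-stripped FBS. Exposure: compounds plus 1nM 17-beta-estradiol, 16 hr, 37C.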

Experiment [10] is described as follows: qHTS assay to identify small molecule agonists of the estrogen receptor alpha (ER-alpha) signaling pathway in the presence of an antagonist - cell viability counter screen (AID 1259386).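 Also: series mostly up to about 92 µM; cells exposed to compounds for 22 h at 37 °C before the viability read; nearly all actives have a fitted effect of over 30% in size.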 The method in brief: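 The test measures whether compounds kill ER-alpha reporter cells (VM7Luc4E2) under antagonist co-treatment (ICI-182,780, 10.0nM). Fluorescence from CellTiter-Fluor is read after a 22hr exposure.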

A short description of experiment [11]: qHTS assay to identify small molecule antagonists of the sonic hedgehog signaling (Shh) pathway (AID 1259369; calls by dose curve; also: nearly all actives have a fitted effect of over 45% in size). The method in brief: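 NIH/3T3 stable Gli1-Luc clone, 2,000 cells/well, 4hr settle; cpd + conditioned medium 24hr; Luc reagent 30min RT; luminescence.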
The nature of experiment [12]: qHTS assay to identify small molecule agonists or antagonists of the thyroid stimulating hormone receptor (TSHR) signaling pathway - wild type cell line counter screen (AID 1259384; calls by dose curve). The method in brief: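 Wild-type HEK293 cells were plated 18 h at 37 C/5% CO2, pin-dosed with compound plus Ro20-1724 medium, held 30 min at room temperature, then given cAMP-d2 and anti-cAMP-cryptate; fluorescence was read after 1 h. Fifteen concentrations, triplicate.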

The target of experiment [13] is Thyrotropin receptor (Homo sapiens) (UniProt P16473). The experiment can be described thus: qHTS assay to identify small molecule antagonists of the thyroid stimulating hormone receptor (TSHR) signaling pathway (AID 1259385; calls by dose curve; also: nearly all actives have a fitted effect of over 20% in size). In a few lines:
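TSHR-HEK293 cells were plated and held 18 h at 37C/5% CO2, then given compound plus Ro20-1724 and stimulated with TSH at 1.5 ng/mL final. After 30 min at room temperature, cAMP was detected with cAMP-d2/anti-cAMP-cryptate (1 h) by fluorescence.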

Experiment [14] has as its target Estrogen receptor beta (Homo sapiens) (UniProt Q92731). Nature of the experiment: qHTS assay to identify small molecule agonists of the estrogen receptor beta (ER-beta) signaling pathway (AID 1259377; active = well fitted activation curve with a large enough effect in the signal ratio in the repeat runs, not every such curve was filed as active; the % refers to the signal ratio). In a few lines: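 Screening used GripTite ER-beta-UAS-bla cells held in 2% charcoal-stripped FBS medium. After overnight (16 hr) compound incubation at 37C, beta-lactamase activity was detected with a FRET substrate by fluorescence.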

The target is the same in experiment [15]. The experiment can be described thus: qHTS assay to identify small molecule antagonists of the estrogen receptor beta (ER-beta) signaling pathway (AID 1259378; active = well fitted inhibition curve with a large enough effect in the signal ratio in the repeat runs, not every such curve was filed as active; the % refers to the signal ratio). In a few lines:
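ER-beta-UAS-bla HEK293T (GripTite) cells in 2% charcoal-stripped FBS medium were preincubated 6 hr at 37C, dosed with compound, then stimulated with 1 nM E2 (final) for 16 hr; beta-lactamase reporter read by B/G FRET fluorescence after 2 hr substrate loading.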

Experiment [16] concerns the target Androgen receptor (Homo sapiens) (UniProt P10275). The experiment can be described thus: qHTS assay to identify small molecule antagonists of the androgen receptor (AR) signaling pathway using the MDA cell line in the presence of 0.5 nM R1881 (AID 1259243). Also: nearly all actives have a fitted effect of over 50% in size. In a few lines: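 With R1881 held at 0.5 nM (final), compound effects on MMTV-luciferase expression in MDA-kb2 cells were scored by luminescence after a 16 hr, 37C incubation.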

Experiment [17] concerns the target Estrogen receptor (Homo sapiens) (UniProt P03372). Nature of the experiment: qHTS assay to identify small molecule antagonists of the estrogen receptor alpha (ER-alpha) signaling pathway using the BG1 cell line in the presence of 0.1 nM 17-beta-estradiol (AID 1259244). Also: nearly all actives have a fitted effect of over 50% in size. In a few lines:
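Compounds were tested against 0.1 nM (final) 17beta-estradiol in VM7Luc4E2 cells, which express full-length ER-alpha and an ERE-luciferase reporter; luminescence was recorded following 22 h exposure.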

Experiment [18] addresses Androgen receptor (Homo sapiens) (UniProt P10275). Nature of the experiment: qHTS assay to identify small molecule agonists of the androgen receptor (AR) signaling pathway in the presence of an antagonist (AID 1259381; calls by dose curve; also: nearly all actives have a fitted effect of over 15% in size). In a few lines: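 Luminescent ONE-Glo read, 30min at room temperature, follows 16hr compound exposure (15 concentrations) of MDA-kb2 cells at 37C, 0% CO2, with nilutamide added at 3.0uM final.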

Experiment [19] addresses Estrogen receptor (Homo sapiens) (UniProt P03372). The experiment can be described thus: qHTS assay to identify small molecule agonists of the estrogen receptor alpha (ER-alpha) signaling pathway in the presence of an antagonist (AID 1259383; calls by dose curve; also: top concentration of the series differs between compounds; nearly all actives have a fitted effect of over 15% in size). The method in brief: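 Quantitative HTS confirmation: compounds titrated at 15 concentrations onto estrogen-deprived VM7Luc4E2 cells carrying a four-ERE luciferase construct, with ICI-182,780 present at 10.0nM final. Signal is luminescence after 22hr exposure.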

Inconclusive results are not listed. The source made the active and inactive calls. Unless noted, calls follow the shape of the dose curve; as a rule, active = well fitted curve in the direction sought with a large enough effect in the repeat runs; inconclusive = weak or mixed curves; inactive = no such curve, though single readings can be large; an effect the other way counts as inactive or inconclusive.

Sequence of Thyrotropin receptor (Homo sapiens) (P16473 whole entry, looked up): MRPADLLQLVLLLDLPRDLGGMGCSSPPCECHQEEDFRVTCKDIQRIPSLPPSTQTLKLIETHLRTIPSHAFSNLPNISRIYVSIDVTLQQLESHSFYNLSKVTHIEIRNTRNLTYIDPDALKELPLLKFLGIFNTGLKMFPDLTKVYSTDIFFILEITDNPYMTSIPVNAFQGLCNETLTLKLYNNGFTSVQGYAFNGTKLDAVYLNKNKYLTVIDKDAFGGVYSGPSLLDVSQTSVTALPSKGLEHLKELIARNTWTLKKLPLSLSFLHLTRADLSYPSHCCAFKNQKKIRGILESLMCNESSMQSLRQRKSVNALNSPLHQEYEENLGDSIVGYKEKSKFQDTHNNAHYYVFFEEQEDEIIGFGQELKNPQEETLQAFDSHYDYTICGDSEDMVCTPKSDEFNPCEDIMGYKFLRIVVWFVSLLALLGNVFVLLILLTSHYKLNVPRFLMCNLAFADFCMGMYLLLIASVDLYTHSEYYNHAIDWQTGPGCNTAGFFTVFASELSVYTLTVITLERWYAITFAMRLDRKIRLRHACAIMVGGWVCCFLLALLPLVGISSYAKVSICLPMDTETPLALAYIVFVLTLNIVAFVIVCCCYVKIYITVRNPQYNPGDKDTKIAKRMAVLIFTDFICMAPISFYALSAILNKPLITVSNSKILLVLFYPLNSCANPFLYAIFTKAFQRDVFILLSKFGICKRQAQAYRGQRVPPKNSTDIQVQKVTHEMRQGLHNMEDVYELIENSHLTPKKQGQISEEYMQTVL
Sequence of Estrogen receptor beta (Homo sapiens) (Q92731 whole entry, looked up): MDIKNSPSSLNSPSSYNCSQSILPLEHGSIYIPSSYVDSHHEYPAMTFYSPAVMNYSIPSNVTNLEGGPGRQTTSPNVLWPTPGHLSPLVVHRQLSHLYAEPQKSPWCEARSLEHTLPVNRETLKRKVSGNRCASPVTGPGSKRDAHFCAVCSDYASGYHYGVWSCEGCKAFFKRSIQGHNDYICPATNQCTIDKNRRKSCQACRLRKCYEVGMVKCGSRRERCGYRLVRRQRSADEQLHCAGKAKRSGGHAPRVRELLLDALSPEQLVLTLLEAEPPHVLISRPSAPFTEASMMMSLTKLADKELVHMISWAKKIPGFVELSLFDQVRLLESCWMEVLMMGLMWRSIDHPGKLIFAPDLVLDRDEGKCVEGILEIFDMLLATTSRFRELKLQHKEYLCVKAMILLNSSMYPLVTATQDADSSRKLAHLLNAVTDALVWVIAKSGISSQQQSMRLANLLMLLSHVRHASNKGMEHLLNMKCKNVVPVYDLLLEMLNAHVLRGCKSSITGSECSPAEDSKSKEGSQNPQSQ
Sequence of Androgen receptor (Homo sapiens) (P10275 whole entry, looked up): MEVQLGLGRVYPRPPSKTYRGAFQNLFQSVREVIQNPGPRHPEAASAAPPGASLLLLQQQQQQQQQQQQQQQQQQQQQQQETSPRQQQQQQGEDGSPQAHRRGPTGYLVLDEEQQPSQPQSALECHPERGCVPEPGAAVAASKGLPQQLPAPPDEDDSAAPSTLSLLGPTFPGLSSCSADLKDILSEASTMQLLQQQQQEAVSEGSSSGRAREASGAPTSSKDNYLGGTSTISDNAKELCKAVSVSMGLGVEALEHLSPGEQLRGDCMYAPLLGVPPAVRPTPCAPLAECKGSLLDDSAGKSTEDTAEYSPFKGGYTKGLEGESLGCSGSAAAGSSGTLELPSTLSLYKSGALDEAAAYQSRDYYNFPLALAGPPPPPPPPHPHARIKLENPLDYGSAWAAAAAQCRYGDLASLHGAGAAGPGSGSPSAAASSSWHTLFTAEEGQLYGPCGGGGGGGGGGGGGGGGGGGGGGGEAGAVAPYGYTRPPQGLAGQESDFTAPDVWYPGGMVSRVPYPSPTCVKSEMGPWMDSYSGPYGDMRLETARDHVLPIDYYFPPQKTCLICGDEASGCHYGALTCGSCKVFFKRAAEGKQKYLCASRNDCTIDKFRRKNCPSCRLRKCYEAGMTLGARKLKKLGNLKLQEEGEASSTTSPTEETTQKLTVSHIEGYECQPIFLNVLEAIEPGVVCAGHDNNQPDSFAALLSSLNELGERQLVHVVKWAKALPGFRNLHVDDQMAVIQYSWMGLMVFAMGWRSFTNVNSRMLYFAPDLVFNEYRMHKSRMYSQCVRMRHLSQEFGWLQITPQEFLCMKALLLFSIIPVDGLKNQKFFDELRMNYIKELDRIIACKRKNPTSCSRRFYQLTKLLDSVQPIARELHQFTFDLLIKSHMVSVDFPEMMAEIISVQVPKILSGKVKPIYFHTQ
Sequence of Estrogen receptor (Homo sapiens) (P03372 whole entry, looked up): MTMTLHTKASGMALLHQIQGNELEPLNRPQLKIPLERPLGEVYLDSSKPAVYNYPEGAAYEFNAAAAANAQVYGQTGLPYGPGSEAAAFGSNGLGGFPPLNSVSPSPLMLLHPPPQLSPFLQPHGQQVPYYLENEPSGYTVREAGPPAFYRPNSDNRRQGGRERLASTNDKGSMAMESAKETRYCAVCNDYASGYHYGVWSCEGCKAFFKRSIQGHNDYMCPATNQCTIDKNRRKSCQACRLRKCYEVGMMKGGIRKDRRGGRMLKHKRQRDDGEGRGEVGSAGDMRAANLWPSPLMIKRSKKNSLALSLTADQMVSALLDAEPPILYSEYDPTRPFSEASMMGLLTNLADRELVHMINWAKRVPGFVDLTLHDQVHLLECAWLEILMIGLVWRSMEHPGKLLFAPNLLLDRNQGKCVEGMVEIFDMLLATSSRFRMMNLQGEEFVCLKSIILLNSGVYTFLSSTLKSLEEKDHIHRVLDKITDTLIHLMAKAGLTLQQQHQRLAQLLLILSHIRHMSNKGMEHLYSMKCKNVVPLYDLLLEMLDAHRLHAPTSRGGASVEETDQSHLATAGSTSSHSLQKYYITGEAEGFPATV

As to `CC1(C(=O)Nc2ccc(O)c(Cl)c2Cl)CCCCC1`, the result in [1], in [3] and in experiment [6] was inactive. For the same molecule, the Potency entry in experiment [2], in experiment [7], in experiment [8], in experiment [9] and in experiment [10] was “inactive” each time. The Potency in experiment [4] and in experiment [5] was 43.3 µM (active) in each case.
For `O=[N+]([O-])c1cccc(O)c1`, the outcome in [1], in [3] and in [6] was inactive. Besides, the Potency result in experiment [4], in [5], in experiment [11], in [7], in experiment [8] and in experiment [9] was “inactive” in each case. Besides, the Potency entry in experiment [12], in experiment [13] and in [10] was “inactive” each time.
Turning to `COC(=O)COc1ccc(Cl)cc1Cl`, the outcome in experiment [1], in [3] and in [6] was inactive. The Potency result in experiment [2], in experiment [4], in experiment [7], in [8], in experiment [9] and in experiment [12] was “inactive” in each case. The Potency result in [13] was “inactive”.
In the case of `CNC(=O)O/N=C(\C)SC`, the outcome in [1], in experiment [3], in experiment [6] and in experiment [14] was inactive. For the same molecule, the Potency entry in experiment [2], in experiment [4], in experiment [11], in experiment [15], in experiment [7] and in [9] was “inactive” in each case. Also, the Potency entry in [12], in [13] and in experiment [10] was “inactive” each time.
`CCCCCCBr`: the result in [1], in [3] and in [6] was inactive. For the same molecule, the Potency result in experiment [4], in [5], in experiment [11], in experiment [7], in experiment [8] and in [9] was “inactive” each time. The Potency entry in experiment [12] and in experiment [13] was “inactive” in each case.
`CC(C=O)Cc1ccc2c(c1)OCO2` (stereo unspecified): the outcome in experiment [1], in experiment [3], in experiment [6] and in [14] was inactive. The Potency entry in experiment [2], in experiment [4], in experiment [11], in experiment [15], in experiment [7] and in experiment [8] was “inactive” each time. The Potency result in experiment [9], in experiment [12] and in experiment [13] was “inactive” in each case.
Turning to `CCOP(=S)(Oc1cnc(C(C)(C)C)nc1)OC(C)C` (stereo unspecified), the outcome in [1], in experiment [3] and in [6] was inactive. For the same molecule, the Potency entry in experiment [2], in experiment [4], in [5], in [11], in experiment [7] and in experiment [9] was “inactive” each time. In addition, the Potency result in experiment [12] and in [10] was “inactive” each time.
Consider `CCC#N`, for which the outcome in [1], in experiment [3] and in experiment [6] was inactive. For the same molecule, the Potency result in [2], in experiment [4], in experiment [5], in experiment [11], in experiment [15] and in experiment [7] was “inactive” each time. Further, the Potency entry in experiment [8], in experiment [9], in [12], in [13] and in experiment [10] was “inactive” each time.
With `CCC(=O)C(CCN(C)C)(c1ccccc1)c1ccccc1`, the Potency result in experiment [16], in [17], in experiment [4], in [7], in experiment [8] and in experiment [18] was “inactive” throughout. Further, the Potency entry in [9], in [19] and in experiment [10] was “inactive” each time. Also, the molecule was called inactive in experiment [3] and in [6].
As for `Cc1ccccc1CO[C@@H]1C[C@@]2(C(C)C)CC[C@]1(C)O2`, the outcome in experiment [1], in [3] and in experiment [6] was inactive. The Potency result in experiment [4], in [11], in experiment [7], in experiment [8], in experiment [18] and in [9] was “inactive” each time. Besides, the Potency entry in [12] and in [10] was “inactive” in each case.

The values are drawn from PubChem BioAssay (Tox21).
